Assay outcomes as filed in PubChem BioAssay.
TDP1 cell CPT = qHTS for Inhibitors of human tyrosyl-DNA phosphodiesterase 1 (TDP1): qHTS in cells in presence of CPT | chicken DT40 Tdp1-/-;hTDP1 cells + 20 nM CPT, ATP luminescence, 48 h | AID 686979, 2013 | Potency, µM (top dose mostly 46.2 µM), for the others: top-dose activity change, negative = growth inhibition, usual class: inhibitors | 420,000 compounds, 12% hits; also: potency is read from the fitted curve at half-maximal effect; nearly all actives have a fitted effect of over 55% in size
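Chicken DT40 Tdp1-/- cells stably complemented with human TDP1 were seeded at 400 cells/well in medium containing 20 nM camptothecin, exposed to pin-transferred compounds, and grown at 37 °C for at least 48 hr. Viability was read as ATP luminescence.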
IL1B secr inh = qHTS for Inhibitors of Inflammasome Signaling: IL-1-beta AlphaLISA Primary Screen; THP-1 LPS/ATP IL-1B secretion, AlphaLISA, 16 h; hits give low values; activity change, % at 57.5 µM; 360,000 compounds, 4.7% hits; AID 743279, 2014; in the data active = activity change below about -50%; inconclusive = mostly about -30% to -49%
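Secreted IL-1B measured by AlphaLISA bead assay after 16 h compound exposure of THP-1 cells; compounds (final up to 57.5 uM) added 1 h before LPS (250 ng/mL) and ATP (1.25 mM) stimulation; lower signal means less secretion.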
RORgamma inh = qHTS for inhibitors of ROR gamma transcriptional activity; Drosophila S2 Gal4-RORgamma UAS-luciferase reporter, 20 h; Potency, µM (titrated, usually from 53.6 µM), for inactives: at the top dose activity change, negative = inhibition, hits mostly inhibitors; 310,000 compounds, 5.4% hits; AID 2551, 2010; also: potency is read from the fitted curve at half-maximal effect; nearly all actives have a fitted effect of over 60% in size
Target sequence (P51450 whole entry, looked up, the tested form may be a part): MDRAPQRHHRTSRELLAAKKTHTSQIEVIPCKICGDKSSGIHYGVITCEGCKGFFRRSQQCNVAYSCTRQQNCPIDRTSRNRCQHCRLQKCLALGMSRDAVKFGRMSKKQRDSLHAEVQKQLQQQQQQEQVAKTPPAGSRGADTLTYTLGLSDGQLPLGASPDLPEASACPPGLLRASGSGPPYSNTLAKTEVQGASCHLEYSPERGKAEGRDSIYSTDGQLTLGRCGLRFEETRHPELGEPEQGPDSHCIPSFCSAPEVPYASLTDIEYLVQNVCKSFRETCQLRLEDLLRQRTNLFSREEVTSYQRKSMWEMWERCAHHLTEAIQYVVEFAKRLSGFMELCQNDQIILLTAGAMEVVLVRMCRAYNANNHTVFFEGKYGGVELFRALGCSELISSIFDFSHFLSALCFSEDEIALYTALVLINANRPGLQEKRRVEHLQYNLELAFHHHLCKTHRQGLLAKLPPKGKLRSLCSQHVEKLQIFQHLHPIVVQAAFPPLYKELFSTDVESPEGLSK
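Luminescence from a UAS-regulated Photinus luciferase reporter in stably transfected Drosophila Schneider cells is measured; decreased signal marks ROR gamma inhibition. Fusion expression is induced by 700 uM copper sulfate for 20 hr.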
VP16 counter = VP16 counterscreen qHTS for inhibitors of ROR gamma transcriptional activity. Drosophila S2 Gal4-VP16 UAS-luciferase, luminescence, 20 h. Potency, µM (doses to about 53.6 µM), without a hit: top-dose activity, negative = inhibition, usual class: inhibitors. 310,000 compounds, 3.5% hits;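 also: Gal4-VP16 expression switched on by copper sulfate through the metallothionein promoter; potency is read from the fitted curve at half-maximal effect; nearly all actives have a fitted effect of over 50% in size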
ELG1 DNA repair = qHTS screen for small molecules that inhibit ELG1-dependent DNA repair in human embryonic kidney (HEK293T) cells expressing luciferase-tagged ELG1; HEK293T ELG1-luciferase reporter, luminescence, 16 h; DNA damage induced by 5-fluorouridine; 330,000 compounds, 2.3% hits; Potency, µM (series often up to 46.1 µM), inactives show at the top dose activity change, negative = inhibition, hits mostly inhibitors; also: potency is read from the fitted curve at half-maximal effect; nearly all actives have a fitted effect of over 55% in size
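DMSO vehicle served as the neutral condition. Each well held 2,000 cells given 5-fluorouridine plus compound; after 16 hr at 37 °C/5% CO2, ONE-Glo was added and luciferase measured 30 min later.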
DT40 TDP1 no CPT = qHTS for Inhibitors of human tyrosyl-DNA phosphodiesterase 1 (TDP1): qHTS in cells in absence of CPT; Potency, µM (highest dose often 46.2 µM), for the others: at the top dose activity change, negative = growth inhibition, most hits filed as inhibitors; DT40 Tdp1-/- hTDP1 cells, no CPT, ATP luminescence, 48 h; 420,000 compounds, 15% hits; also: potency is read from the fitted curve at half-maximal effect; nearly all actives have a fitted effect of over 55% in size
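A cellular qHTS used chicken DT40 cells lacking endogenous Tdp1 but carrying stably transfected human TDP1. Compounds were applied without camptothecin, and cell growth kinetics were judged by ATP-dependent luminescence after ≥48 hr.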
An asterisk follows results filed as active; i = inactive; ? = inconclusive; nt = no result given; [ ] = remark or other dose. In the library only some 21% were active in any assay of this set; here they are far more common. Unless noted, calls follow the shape of the dose curve; as a rule, active = well fitted curve in the direction sought with a large enough effect; inconclusive = small, poorly fitted or top-dose-only effect, or another doubt; inactive = no such curve, though single readings can be large; an effect the other way counts as inactive or inconclusive. % is scaled to controls: 0 for no effect and ±100 for the full control effect.

SMILES | TDP1 cell CPT | IL1B secr inh | RORgamma inh | VP16 counter | ELG1 DNA repair | DT40 TDP1 no CPT
CCCCn1cc(S(=O)(=O)c2ccc(OC)cc2)c(=O)c2cc(F)c(F)cc21 | 18µM* | nt | nt | nt | nt | ?
COc1ccc(-c2csc(C(C)(O)c3ccc(F)c(F)c3)n2)cc1OC (stereo not given) | 18µM* | 0 | nt | nt | nt | ?
CC(C)CNC(=S)NC1CC2CCCC(C1)N2Cc1cccs1 (stereo not given) | ? | -18 | 11µM* | -28% | 17% | ?
Cc1ccc(NC(=O)CSc2nnc3ccc4ccccc4n23)cc1 | -25% | nt | nt | nt | nt | ?
CN(C)/C=C/C(=O)/C=C/c1ccc(Cl)cc1Cl | 7% | ? | 4% | -18% | ? | -8%
Cc1ccc(Cl)cc1-n1ncc2c(NCCC3=CCCCC3)ncnc21 | 16µM* | nt | nt | nt | nt | ?
CCc1nnc(NC(=O)Cc2ccc(OC)cc2)s1 | 11% | 24 | 22% | 5% | 4% | -4%
Cc1cccc(C)c1NC(=S)N(CCN1CCCCCC1)Cc1ccco1 | ? | -21 | 13µM* | 15%[10 µM] | 2% | 18µM*
CCn1c(CNC(=O)c2ccc(OC)cc2)nnc1SCC(=O)Nc1cccc(C)c1 | 18% | nt | nt | nt | nt | -6%
Cc1ccc(S(=O)(=O)N2CCC(=O)N([C@H](COCc3ccc(C(F)(F)F)cc3)Cc3ccccc3)CC2)cc1 | ? | 0 | 34%[40.7 µM] | 6%[40.7 µM] | nt | ?
CCC(c1nnnn1-c1c(C)cccc1C)N1CCN(c2cccc(C(F)(F)F)n2)CC1 (stereo not given) | ? | 71 | nt | nt | nt | 15µM*
O=C(N/N=C/c1ccccc1O)C(=O)Nc1ccccn1 | 13µM* | 68 | 1.4µM* | 10µM* | -4% | 15µM*
CCCCC/C=C\CCC(=O)N[C@H]1[C@H](Oc2c3cc4cc2Oc2ccc(cc2Cl)[C@@H](O[C@@H]2O[C@H](CO)[C@@H](O)[C@H](O)[C@H]2NC(C)=O)[C@@H]2NC(=O)[C@H](NC(=O)[C@@H]4NC(=O)[C@H]4NC(=O)[C@@H](Cc5ccc(c(Cl)c5)O3)NC(=O)[C@H](N)c3ccc(O)c(c3)Oc3cc(O)cc4c3)c3ccc(O)c(c3)-c3c(O[C@H]4O[C@H](CO)[C@@H](O)[C@H](O)[C@@H]4O)cc(O)cc3[C@@H](C(=O)O)NC2=O)O[C@H](CO)[C@@H](O)[C@@H]1O | 12%[21.1 µM] | nt | nt | nt | nt | -11%
COc1cc(/C=C/c2nc3ccccc3c(=O)[nH]2)cc(OC)c1OC | -25% | ? | 2% | -11% | 35% | -16%
CCOc1c2ccc(C(=O)N[C@H](C)C3CCCCC3)cc2nn1CCOC | 1.8µM* | 42 | 42% | -9% | -3% | 1µM*
CCOC(=O)C1=CCN(S(=O)(=O)c2ccc(Cl)cc2)C1c1ccccc1 (stereo not given) | ? | 8 | nt | nt | nt | ?
COc1cc(-c2nnc(-c3cccs3)o2)cc(OC)c1OC | ? | -27 | 24% | -9% | ? | ?
CN1CCN(C(=O)c2cc3ccccc3oc2=O)CC1 | 4% | 29 | 7% | 0% | 2% | -1%
CC(C)=CCC/C(C)=C/CO/N=C1/[C@H]2O[C@@H]2[C@@H](O)[C@H]2[C@H]1CCn1c(=O)n(C)c(=O)n12 | nt | nt | 32%[10 µM] | 0%[10 µM] | nt | nt
COc1ccccc1N1CCN(C(=O)COc2ccc(C)cc2Br)CC1 | -16% | -16 | -8% | 2% | -17% | ?
Cc1ccc2nc(-c3ccc(S(=O)(=O)N4CCOCC4)cc3)cn2c1 | nt | nt | -1% | 13% | ? | nt
COc1ccc(-c2c(C)nc(N)nc2-c2ccc(OCc3ccc(C)cc3)cc2O)cc1OC | ? | 63 | ? | -9% | -4% | 5.8µM*
O=C(NCCNC(=O)c1cc(OCC(F)(F)F)ccc1OCC(F)(F)F)Nc1ccc(Cl)cc1 | -18% | -6 | ? | 2% | -5% | 7%
COc1ccc(NC(=O)CN(C)C(=O)CCNS(=O)(=O)c2ccc(Br)cc2)cc1 | -6% | i | 17% | -5% | 15% | -12%
Cc1ccc(OCCC(=O)N(Cc2ccccc2)c2c(N)n(Cc3ccccc3)c(=O)[nH]c2=O)cc1 | ? | -8 | nt | nt | -3% | 21µM*
SMILES | TDP1 cell CPT | IL1B secr inh | RORgamma inh | VP16 counter | ELG1 DNA repair | DT40 TDP1 no CPT
COc1ccc(C2CC(=O)c3cc(-c4nc(-c5cccc([N+](=O)[O-])c5)cs4)c(=O)n(-c4ccccc4N)c3C2)cc1 (stereo not given) | -14% | nt | nt | nt | nt | -15%
Cc1c(C(=O)OCc2ccccc2)[nH]c2c1C(=O)CC(c1ccco1)C2 (stereo not given) | 0.82µM* | 0 | -18% | ? | ? | 0.92µM*
COc1ccc(C(=O)CC(=O)C(=O)Nc2ccccc2OC)cc1 | ? | 33 | 5.6µM* | 4.5µM* | ? | ?
CN(C)CCCNC(=O)C[C@H]1C[C@H](C(=O)N2CCCCC2)[C@@]2(CCc3ccccc3)c3[nH]c4ccc(Cl)cc4c3CCN2C1=O | -21% | -7 | nt | nt | ? | -15%
Cc1ccc(-c2noc(CSc3nnc(CCc4ccccc4)n3-c3ccccc3)n2)cc1 | 16µM* | -12 | -24% | -7% | ? | 16µM*
COCCN1CCN(c2cc(-c3ccccc3)nc3cc(-c4cccc(F)c4)nn23)CC1 | 8.2µM* | -79* | ? | -21% | 15µM* | 9.2µM*
Cc1cccc(N2CC(C(=O)O)CC2=O)c1C (stereo not given) | 2% | 15 | -24% | ? | -12% | -28%
Cc1cc2nc(-c3ccc(Cl)cc3)c(Cc3cccc(Cl)c3)n2c(C)c1Br | -20% | 0 | nt | nt | nt | -25%
Cc1cc2nc(-c3ccc(C#N)cc3)c(Cc3ccsc3)n2c(C)c1Br | 16µM* | 4 | nt | nt | nt | 16µM*
NNC(=O)CNC(c1ccccc1)c1cc(Br)ccc1NC(=O)CCN1CCOCC1 (stereo not given) | 23µM* | -1 | 0% | ? | 22% | 13µM*
OC(c1ccccc1)(c1ccccc1)C1CCN(CCCOc2cccc(OC(F)(F)F)c2)CC1 | 16µM* | -51* | nt | nt | nt | 16µM*
C[C@]12CCC(=O)C=C1CCC1C2C(=O)C[C@]2(C)C1CC[C@]2(O)C(=O)CO (stereo not given in full) | nt | nt | -3% | -7% | nt | nt
CCn1c(-c2ccc(C)cc2)n[nH]c1=S | 21µM* | 13 | 8.9µM* | 11µM* | 8% | ?
COc1cccc(N2CN(C3CCCCC3)CNC2=S)c1 | -21% | nt | ? | -1% | 10% | ?
NC(=O)CCCn1c(C(=O)c2ccc(Cl)cc2)c2ccc([N+](=O)[O-])cc2[n+]1[O-] | 3.7µM* | -10 | nt | nt | ? | 8.2µM*
O=C(Nc1ccccc1)c1cccc(N2CCCS2(=O)=O)c1 | -21% | nt | nt | nt | nt | 2%
